Among the data in PubChem BioAssay (EPA / NIEHS) are outcome and AC50 values, retold here.

“And” between values parts separate entries of the source, which are not always exact repeats. Identical values can stand only once. The source made the active and inactive calls. How the source made its calls: active means hit-call score of the fitted dose curve at least 0.9, where 1 is the maximum; inactive means score below 0.9.

Read-out in the test: Interleukin-8 (IL8), CXCL8 (gene 3576)
The test is described as follows: BSK_BF4T_IL8: BioMAP Diversity Plus: BF4T Assay for Interleukin-8 (IL8) Biomarker Activity (AID 2284263). The settings on record: primary human bronchial epithelial cells with fibroblasts. The procedure: BSK_BF4T is a cell-based, multiplexed-readout assay that uses bronchial epithelial cells and dermal fibroblasts, a human vascular primary cell, with measurements taken at 24 hours after chemical dosing in a microplate: 96-well plate.BSK_BF4T_IL8 is an assay component measured in the BSK_BF4T assay. It measures IL-8 antibody related to regulation of gene expression using ELISA technology.Data from the assay component BSK_BF4T_IL8 was analyzed at the endpoint, BSK_BF4T_IL8, in the positive analysis fitting direction relative to DMSO as the negative control and baseline of activity. Using a type of binding reporter, gain or loss-of-signal activity can be used to understand protein changes. To generalize the intended target to other relatable targets, this assay endpoint is annotated to the 'cytokine' intended target family, where the subfamily is 'interleukins'.
The levels of cell surface (or secreted, indicated by the prefix "s") biomarker endpoints were measured by ELISA. Overt cytotoxicity to cells in confluent adherent cultures (all systems other than the BT system) was assessed by measuring total protein levels using sulforhodamine B (SRB) staining in parallel cultures at the time of biomarker measurements, indicated as SRB endpoints. For proliferation assays for adherent cell types, individual cell types are cultured at sub-confluence and relative cell numbers quantified by SRB staining at time points optimized for each system (48 h: 3C and CASM3C systems; 72 h: BT and HDF3CGF systems; 96 h: SAg system). SRB was performed by staining cells with 0.1% SRB after fixation with 10% TCA and reading wells at 560 nm.Viability and proliferation of PBMC (T cells) was quantified by Alamar Blue reduction for the SAg and BT systems. For PBMC viability (referred to as PBMC Cytotoxicity within the assay endpoint names), cells were plated (75,000/well in a 96-well plate) and then chemical samples added for 1 h before addition of activators, SEB and TSST-1 (20 ng/mL final concentration each). Cells were incubated for 90 h. Then, Alamar Blue (20 uL/well) (Invitrogen, Cat DAL1100) was added for 6 h, and the plates were read with a fluorescence microplate reader at 546/580 nm (excitation/emission). For PBMC proliferation, cells were plated and activated as above but incubated for only 16 h prior to addition of Alamar Blue. Plates were read after 6 h.
As for `FC(F)(F)C(F)(C(F)(F)F)C(F)(F)C(F)(F)CC1CO1` (centres undefined), the outcome was inactive.
Consider `CC(O)C(F)(F)C(F)(F)F` (centres undefined), for which the outcome was inactive.
Regarding `O=C(O)C(F)(F)OC(F)(F)C(F)(F)OC(F)(F)F`, the outcome was inactive.
As to `O=C(O)C(F)(OC(F)(F)C(F)(F)C(F)(F)F)C(F)(F)F` (centres undefined), the outcome was inactive.
As to `COC(=O)C(F)(F)C(F)(F)OC(F)(C(F)(F)F)C(F)(F)OC(F)=C(F)F` (centres undefined), the result was inactive.
As to `C=CC(=O)OCC(F)(F)C(F)F`, the result was inactive.
Consider `OCC(F)(F)OC(F)(F)C(F)(F)OC(F)(F)C(F)(F)OC(F)(F)CO`, for which the outcome was inactive.
For the compound `OCC(F)(F)OC(F)(F)C(F)(F)OC(F)(F)C(F)(F)OC(F)(F)F`, the AC50 was 42.8 µM (active) and 39.6 µM (active).
Regarding `O=C(O)C=CC(F)(C(F)(F)F)C(F)(F)F`, the result was inactive.
With `O=C(O)C(F)(F)OC(F)(F)C(F)(F)OC(F)(F)C(=O)O`, the outcome was inactive.
Consider `O=C(O)C(F)(F)C(F)(F)C(=O)O`, for which the result was inactive.
For `O=S(=O)(F)C(F)(F)C(F)(F)C(F)(F)C(F)(F)C(F)(F)C(F)(F)C(F)(F)C(F)(F)F`, the outcome was inactive.
Regarding `NC(=O)C(F)(F)C(F)(F)F`, the outcome was inactive.
Consider `OCC(F)(F)OC(F)(F)C(F)(F)OC(F)(F)CO`, for which the result was inactive.
